Laboratory results as given in PubChem BioAssay (Tox21).
Inconclusive results are not listed. Calls of active or inactive are those of the source. Unless noted, the call rests on the fitted dose curve; in most records, active means well fitted curve in the direction sought with a large enough effect in the repeat runs; inconclusive means weak or mixed curves; inactive means no such curve, though single readings can be large; an effect the other way counts as inactive or inconclusive.

Experiments:
[1] = qHTS assay to identify small molecule antagonists of the estrogen receptor alpha (ER-alpha) signaling pathway using the BG1 cell line in the presence of 0.1 nM 17-beta-estradiol - cell viability counter screen (AID 1259241); further: nearly all actives have a fitted effect of over 40% in size; further: potency means the concentration at half of the fitted maximal effect
Procedure, shortened: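 Viability in VM7Luc4E2 cells after 22 hr compound exposure under 0.1 nM 17beta-estradiol stimulation, by CellTiter-Fluor.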

[2] = qHTS assay to identify small molecule antagonists of the androgen receptor (AR) signaling pathway using the MDA cell line in the presence of 0.5 nM R1881 - cell viability counter screen (AID 1259242); further: nearly all actives have a fitted effect of over 45% in size; further: potency means the concentration at half of the fitted maximal effect
Procedure, shortened: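 Live-cell protease activity was measured by CellTiter-Fluor fluorescence after 30 min. Before that, MDA-kb2 MMTV-luciferase cells had 16 hr at 37C without CO2, exposed to test compounds and 0.5 nM R1881 final.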

[3] = biological target: Androgen receptor (Homo sapiens) (UniProt P10275); assay: qHTS assay to identify small molecule antagonists of the androgen receptor (AR) signaling pathway using the MDA cell line in the presence of 0.5 nM R1881 (AID 1259243); further: nearly all actives have a fitted effect of over 50% in size
Androgen receptor (Homo sapiens), sequence (P10275 whole entry, looked up): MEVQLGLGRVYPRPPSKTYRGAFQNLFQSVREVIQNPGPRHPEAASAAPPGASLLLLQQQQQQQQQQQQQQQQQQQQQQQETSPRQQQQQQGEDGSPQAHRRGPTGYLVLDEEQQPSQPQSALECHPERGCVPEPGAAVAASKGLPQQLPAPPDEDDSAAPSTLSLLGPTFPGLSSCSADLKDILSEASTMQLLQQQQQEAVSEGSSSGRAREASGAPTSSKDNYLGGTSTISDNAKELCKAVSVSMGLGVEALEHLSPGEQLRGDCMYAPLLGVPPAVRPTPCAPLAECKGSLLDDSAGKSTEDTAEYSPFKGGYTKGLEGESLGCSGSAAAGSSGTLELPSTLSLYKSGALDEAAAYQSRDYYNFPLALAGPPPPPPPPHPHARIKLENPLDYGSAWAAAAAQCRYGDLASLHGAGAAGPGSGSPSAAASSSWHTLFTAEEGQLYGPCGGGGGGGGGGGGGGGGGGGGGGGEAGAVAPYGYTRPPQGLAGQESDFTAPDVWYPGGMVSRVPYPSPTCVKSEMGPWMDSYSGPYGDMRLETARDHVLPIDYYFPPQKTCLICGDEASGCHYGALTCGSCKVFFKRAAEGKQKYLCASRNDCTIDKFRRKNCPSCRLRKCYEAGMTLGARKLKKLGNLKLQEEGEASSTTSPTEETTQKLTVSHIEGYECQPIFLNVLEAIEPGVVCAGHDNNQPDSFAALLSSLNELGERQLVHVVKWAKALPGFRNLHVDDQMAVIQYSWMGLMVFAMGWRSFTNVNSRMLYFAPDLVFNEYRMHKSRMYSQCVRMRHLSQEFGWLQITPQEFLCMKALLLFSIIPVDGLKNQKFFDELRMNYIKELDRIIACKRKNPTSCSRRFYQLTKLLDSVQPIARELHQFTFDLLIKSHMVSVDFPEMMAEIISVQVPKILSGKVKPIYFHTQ
Procedure, shortened: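 Luminescent reporter readout (ONE-Glo, 30 min, room temperature) after 16 hr co-treatment of MDA-kb2 cells with test compounds and 0.5 nM R1881 final, at 37C without CO2. The MMTV-driven luciferase responds to both AR and GR.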

[4] = qHTS assay to identify small molecule phospholipidosis (PLD) inducers (AID 1259344; active means well fitted curve in the direction sought with a large enough effect; an effect the other way counts as inactive or inconclusive)
Procedure, shortened: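 Image-based: LipidTOX Red pit count/intensity per well and per cell; HepG2, 24 h compound at 37 C, PFA fixation, Hoechst counterstain.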

[5] = qHTS assay to identify small molecule HDAC inhibitors (AID 1259364); further: top concentration of the series differs between compounds; nearly all actives have a fitted effect of over 45% in size
Procedure, shortened: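 Luminescence read after 30 min room-temperature HDAC-Glo incubation measures cellular class I/II HDAC activity. Compounds were applied for 2 hr at 37 C to HCT-116 wild-type cells seeded the day before.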

[6] = qHTS assay to identify small molecule HDAC inhibitors - cell viability counter screen (AID 1259365); further: series mostly up to about 92 µM; nearly all actives have a fitted effect of over 50% in size
Procedure, shortened: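 Cytotoxicity was gauged in wild-type HCT-116 cells after a brief 2hr treatment with DMSO-dissolved compounds at 37C and 5% CO2, using CellTiter-Glo luminescence developed for 30min at room temperature.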

[7] = qHTS assay to identify small molecule agonists of the sonic hedgehog signaling (Shh) pathway (AID 1259368; calls by dose curve;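 further: NIH/3T3-derived 3T3Gli1-Luc cells carrying a stable Gli1-driven firefly luciferase reporter; series mostly up to about 92 µM; nearly all actives have a fitted effect of over 15% in size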)
Procedure, shortened: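 Luminescence was read after 30 min at room temperature with luciferase reagent. Before that, 3T3Gli1-Luc cells (NIH/3T3 clone, stable Gli1-Luc reporter; 2,000/well) were exposed to compounds for 24 hr at 37C, 5% CO2, compounds being added 4 hr post-plating.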

[8] = biological target: Estrogen receptor beta (Homo sapiens) (UniProt Q92731); assay: qHTS assay to identify small molecule antagonists of the estrogen receptor beta (ER-beta) signaling pathway (AID 1259378; active means well fitted inhibition curve with a large enough effect in the signal ratio in the repeat runs, not every such curve was filed as active; the % refers to the signal ratio)
Estrogen receptor beta (Homo sapiens), sequence (Q92731 whole entry, looked up): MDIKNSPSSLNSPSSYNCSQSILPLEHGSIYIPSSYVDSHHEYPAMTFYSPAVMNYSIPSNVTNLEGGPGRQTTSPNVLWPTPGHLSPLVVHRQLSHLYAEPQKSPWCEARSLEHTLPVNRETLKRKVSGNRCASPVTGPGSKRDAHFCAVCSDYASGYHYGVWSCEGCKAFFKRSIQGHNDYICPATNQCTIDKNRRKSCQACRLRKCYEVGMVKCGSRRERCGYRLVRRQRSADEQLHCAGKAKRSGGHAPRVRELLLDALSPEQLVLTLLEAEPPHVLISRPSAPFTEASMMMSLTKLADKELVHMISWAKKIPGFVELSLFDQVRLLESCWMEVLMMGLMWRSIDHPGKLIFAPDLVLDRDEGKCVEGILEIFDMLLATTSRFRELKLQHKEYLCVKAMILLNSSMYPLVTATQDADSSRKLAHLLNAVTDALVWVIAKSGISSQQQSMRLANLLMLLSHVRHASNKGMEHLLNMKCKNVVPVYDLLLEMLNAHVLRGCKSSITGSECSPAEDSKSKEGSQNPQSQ
Procedure, shortened: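 ER-beta-UAS-bla HEK293T cells in 2% charcoal-stripped FBS medium treated with compound plus 1nM final 17-beta-estradiol for 16 hr at 37C. Beta-lactamase reporter read by FRET substrate fluorescence after 2 hours at room temperature.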

[9] = biological target: Androgen receptor (Homo sapiens) (UniProt P10275); assay: qHTS assay to identify small molecule agonists of the androgen receptor (AR) signaling pathway in the presence of an antagonist (AID 1259381; calls by dose curve; further: nearly all actives have a fitted effect of over 15% in size; further: potency means the concentration at half of the fitted maximal effect)
Procedure, shortened: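 Agonist-mode confirmation run against 3.0 uM final nilutamide: compounds titrated at 15 concentrations onto MDA-kb2 MMTV-luciferase reporter cells. Luminescence measured with ONE-Glo following 16 hr incubation, 37C, 0% CO2.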

[10] = biological target: Thyrotropin receptor (Homo sapiens) (UniProt P16473); assay: qHTS assay to identify small molecule antagonists of the thyroid stimulating hormone receptor (TSHR) signaling pathway (AID 1259385; calls by dose curve; further: nearly all actives have a fitted effect of over 20% in size)
Thyrotropin receptor (Homo sapiens), sequence (P16473 whole entry, looked up): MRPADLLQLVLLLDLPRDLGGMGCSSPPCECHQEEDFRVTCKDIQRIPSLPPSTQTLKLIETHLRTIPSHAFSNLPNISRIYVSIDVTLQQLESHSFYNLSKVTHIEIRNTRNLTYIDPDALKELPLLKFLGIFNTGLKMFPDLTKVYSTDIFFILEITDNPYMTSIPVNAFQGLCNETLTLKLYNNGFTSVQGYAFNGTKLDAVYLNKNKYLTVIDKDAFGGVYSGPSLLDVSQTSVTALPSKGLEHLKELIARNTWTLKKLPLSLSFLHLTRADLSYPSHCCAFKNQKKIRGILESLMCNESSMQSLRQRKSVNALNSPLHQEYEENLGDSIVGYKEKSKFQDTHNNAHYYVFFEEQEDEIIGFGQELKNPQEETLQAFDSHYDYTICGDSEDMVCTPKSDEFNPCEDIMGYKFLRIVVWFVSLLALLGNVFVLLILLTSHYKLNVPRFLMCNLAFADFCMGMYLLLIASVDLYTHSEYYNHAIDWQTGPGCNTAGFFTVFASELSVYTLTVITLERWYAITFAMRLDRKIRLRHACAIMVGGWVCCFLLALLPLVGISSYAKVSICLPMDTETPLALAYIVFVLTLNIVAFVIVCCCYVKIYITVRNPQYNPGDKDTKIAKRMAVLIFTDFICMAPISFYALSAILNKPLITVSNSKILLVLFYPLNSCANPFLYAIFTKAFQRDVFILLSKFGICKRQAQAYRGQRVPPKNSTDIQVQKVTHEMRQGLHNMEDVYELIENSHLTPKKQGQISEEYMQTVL
Procedure, shortened: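 TSHR-HEK293 cells (800/well) plated 18 h, then compounds with Ro20-1724 and TSH at 1.5 ng/mL final, 30 min at room temperature. cAMP quantified by HTRF (cAMP-d2/anti-cAMP-cryptate, 1 h); 15 concentrations in triplicate.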

[11] = qHTS assay to identify small molecule agonists of the sonic hedgehog signaling (Shh) pathway - cell viability counter screen (AID 1259366); further: nearly all actives have a fitted effect of over 50% in size; further: potency means the concentration at half of the fitted maximal effect
Procedure, shortened: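 Stable Gli1-Luc NIH/3T3 clone, 2,000 cells/well. Compound exposure 24hr at 37C. Read-out: CellTiter-Fluor fluorescence.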

[12] = qHTS assay to identify small molecule antagonists of the sonic hedgehog signaling (Shh) pathway - cell viability counter screen (AID 1259367); further: nearly all actives have a fitted effect of over 55% in size; further: potency means the concentration at half of the fitted maximal effect
Procedure, shortened: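 Tox21 library chemicals were tested on a Gli1-Luc NIH/3T3 clone (2,000 cells/well) stimulated by conditioned medium; viability was quantified as fluorescence from CellTiter-Fluor reagent added at 23 hr.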

[13] = qHTS assay to identify small molecule antagonists of the sonic hedgehog signaling (Shh) pathway (AID 1259369; calls by dose curve; further: nearly all actives have a fitted effect of over 45% in size; further: potency means the concentration at half of the fitted maximal effect)
Procedure, shortened: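 Antagonist mode: compound added to 3T3 Gli1-Luc cells followed by conditioned-medium stimulation, 24 h at 37 C, 5% CO2. Inhibition taken as loss of Gli1-driven luciferase luminescence.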

[14] = qHTS assay to identify small molecule agonists of the androgen receptor (AR) signaling pathway in the presence of an antagonist - cell viability counter screen (AID 1259379); further: nearly all actives have a fitted effect of over 25% in size; further: potency means the concentration at half of the fitted maximal effect;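 on activity change, negative = cytotoxicity: MDA-kb2 human breast cancer cells carrying an MMTV luciferase reporter; series mostly up to about 92 µM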
Procedure, shortened: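 Cytotoxicity counter-screen run in the same wells as the nilutamide-challenged (3.0 µM final) AR agonist assay in MDA-kb2 cells. Compounds tested at 15 concentrations for 16 h, 37 °C without CO2; CellTiter-Fluor fluorescence read.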

[15] = qHTS assay to identify small molecule agonists of the estrogen receptor beta (ER-beta) signaling pathway - cell viability counter screen (AID 1259380); further: nearly all actives have a fitted effect of over 30% in size; further: potency means the concentration at half of the fitted maximal effect
Procedure, shortened: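 Cell viability counter screen: CellTiter-Glo luminescence (30 min, room temperature) measured in the same wells as the beta-lactamase readout, after 16 hr compound exposure at 37C of ER-beta-bla HEK293T cells in 2% charcoal-stripped FBS medium.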

[16] = qHTS assay to identify small molecule antagonists of the estrogen receptor beta (ER-beta) signaling pathway - cell viability counter screen (AID 1259382); further: series mostly up to about 92 µM; nearly all actives have a fitted effect of over 55% in size
Procedure, shortened: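 Cytotoxicity was measured in the same wells by CellTiter-Glo luminescence after 30 min at room temperature. Cells were ER-beta-bla HEK293T in charcoal-stripped serum, given compound together with 1 nM E2 and incubated 16 h at 37C.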

[17] = biological target: Estrogen receptor beta (Homo sapiens) (UniProt Q92731); assay: qHTS assay to identify small molecule agonists of the estrogen receptor beta (ER-beta) signaling pathway (AID 1259377; active means well fitted activation curve with a large enough effect in the signal ratio in the repeat runs, not every such curve was filed as active; the % refers to the signal ratio)
Procedure, shortened: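 Measured by fluorescence intensity from a B/G FRET beta-lactamase substrate (2 h, room temperature) in ER-beta-UAS-bla HEK293T cells treated with DMSO-dissolved compounds for 16 hr at 37C and 5% CO2.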

[18] = biological target: Estrogen receptor (Homo sapiens) (UniProt P03372); assay: qHTS assay to identify small molecule agonists of the estrogen receptor alpha (ER-alpha) signaling pathway in the presence of an antagonist (AID 1259383; calls by dose curve; further: top concentration of the series differs between compounds; nearly all actives have a fitted effect of over 15% in size)
Estrogen receptor (Homo sapiens), sequence (P03372 whole entry, looked up): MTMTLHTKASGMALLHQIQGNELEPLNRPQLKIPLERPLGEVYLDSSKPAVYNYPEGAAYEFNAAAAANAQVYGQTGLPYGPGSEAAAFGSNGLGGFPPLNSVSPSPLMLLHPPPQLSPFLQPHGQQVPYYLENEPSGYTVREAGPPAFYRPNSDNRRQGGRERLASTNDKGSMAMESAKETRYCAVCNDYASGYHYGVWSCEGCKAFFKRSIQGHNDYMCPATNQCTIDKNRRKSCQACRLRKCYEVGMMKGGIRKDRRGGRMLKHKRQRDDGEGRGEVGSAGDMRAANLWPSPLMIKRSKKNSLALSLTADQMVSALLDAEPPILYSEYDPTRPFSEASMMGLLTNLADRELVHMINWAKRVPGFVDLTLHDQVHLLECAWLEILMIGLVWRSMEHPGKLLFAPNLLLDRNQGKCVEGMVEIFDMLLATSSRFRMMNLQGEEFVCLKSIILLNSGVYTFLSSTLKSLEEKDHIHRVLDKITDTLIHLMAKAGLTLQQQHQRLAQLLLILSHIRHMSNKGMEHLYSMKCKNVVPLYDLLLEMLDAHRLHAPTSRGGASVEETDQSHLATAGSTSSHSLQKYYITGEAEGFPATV
Procedure, shortened: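 Agonist-mode confirmation run in the presence of 10.0nM (final) ICI-182,780 antagonist. The reporter was ERE-driven luciferase in VM7Luc4E2 cells, grown in charcoal-stripped serum. Cells were exposed to 15-concentration compound series for 22hr, then ONE-Glo luminescence was read.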

[19] = qHTS assay to identify small molecule agonists or antagonists of the thyroid stimulating hormone receptor (TSHR) signaling pathway - wild type cell line counter screen (AID 1259384; calls by dose curve)
Procedure, shortened: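 Wild-type Hek293 cells, 800/well, 18 h at 37C, then compound with Ro20-1724 for 30 min RT. cAMP by HTRF (cAMP-d2/anti-cAMP cryptate), 1 h RT, fluorescence read. 15 concentrations, triplicates.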

[20] = biological target: Estrogen receptor (Homo sapiens) (UniProt P03372); assay: qHTS assay to identify small molecule antagonists of the estrogen receptor alpha (ER-alpha) signaling pathway using the BG1 cell line in the presence of 0.1 nM 17-beta-estradiol (AID 1259244); further: nearly all actives have a fitted effect of over 50% in size
Procedure, shortened: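 Luciferase luminescence (ONE-Glo, 30 min at room temperature) was read after 22 hr at 37C exposure to compounds plus 17beta-estradiol at 0.1 nM final. Cells were VM7Luc4E2 with endogenous ER-alpha and an ERE-driven luciferase, pre-cultured 5 days in hormone-depleted medium.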
On the % scale 0 is the no-effect control and ±100 the full control effect.

CC[C@]12CCCN3CCc4c(n(c5ccccc45)C(=O)C1)[C@@H]32
inactive: Potency [1] | Potency [2] | Potency [3] | Potency [4] | Potency [5] | outcome [6] | outcome [7] | Potency [8] | Potency [10]
active: Potency [9] 29.8 µM

NC(=S)N/N=C/c1cccnc1
inactive: Potency [1] | Potency [2] | Potency [3] | Potency [4] | Potency [5] | outcome [6] | Potency [11] | Potency [12] | outcome [7] | Potency [13] | Potency [14] | Potency [15] | Potency [9] | Potency [16]

O=C(C(=O)c1ccc(Br)cc1)c1ccc(Br)cc1
active: Potency [13] 6.78 µM | Potency [9] 15.2 µM
inactive: activity change, negative = cytotoxicity [1] -6.61% [at 19 µM] | viability change, negative = cytotoxic [2] -1.93% [at 19 µM] | activity, negative = inhibition [3] 66.2% [at 19 µM] | activity change, negative = inhibition [5] 4.75% [at 19 µM] | activity change, negative = cytotoxicity [6] -0.456% [at 19 µM] | viability change, negative = cytotoxic [11] 7.56% [at 19 µM] | viability change, negative = cytotoxic [12] -13.1% [at 19 µM] | activity change [7] -0.0641% [at 18.9 µM] | activation [17] 0.63% [at 19 µM] | activity change, negative = cytotoxicity [14] 0.135% [at 19 µM] | activity change, negative = cytotoxicity [15] 0.571% [at 19 µM] | activity change, negative = cytotoxicity [16] -2.64% [at 19 µM] | activation [18] 0.308% [at 19 µM] | activity change, negative = inhibition [10] -5.08% [at 19 µM]

O=C(O)Cc1sc(-c2ccccc2)nc1-c1ccc(Cl)cc1
inactive: Potency [1] | Potency [2] | Potency [3] | Potency [4] | outcome [6] | Potency [11] | Potency [12] | outcome [7] | Potency [13] | Potency [14] | Potency [9] | Potency [18] | Potency [19] | Potency [10]
active: Potency [15] 21.1 µM

Cc1cc(C)c(S(=O)(=O)O)cc1N=Nc1cc(S(=O)(=O)O)c2ccccc2c1O
active: Potency [1] 54.5 µM | Potency [2] 61.1 µM | Potency [11] 27.3 µM | Potency [12] 30.6 µM | Potency [14] 27.3 µM
inactive: Potency [3] | Potency [5] | outcome [6] | outcome [7] | Potency [17] | Potency [8] | Potency [15] | Potency [9] | Potency [16] | Potency [19] | Potency [10]

COc1ccc(C(C)=O)cc1
inactive: Potency [1] | Potency [2] | Potency [3] | Potency [20] | Potency [5] | outcome [6] | Potency [11] | Potency [12] | outcome [7] | Potency [13] | Potency [8] | Potency [14] | Potency [9] | Potency [16] | Potency [18]

N[C@H]1C(O)O[C@H](CO)[C@H](O)[C@@H]1O (some centres not stated)
inactive: Potency [1] | Potency [2] | Potency [3] | Potency [20] | outcome [6] | Potency [11] | Potency [12] | Potency [13] | Potency [17] | Potency [8] | Potency [14] | Potency [15] | Potency [9] | Potency [16] | Potency [18] | Potency [19] | Potency [10]

CC(=O)N(O)CCCCCNC(=O)CCC(=O)N(O)CCCCCNC(=O)CCC(=O)N(O)CCCCCN
inactive: Potency [1] | Potency [2] | Potency [3] | Potency [4] | Potency [5] | outcome [6] | Potency [11] | Potency [12] | outcome [7] | Potency [13] | Potency [17] | Potency [8] | Potency [14] | Potency [15] | Potency [9] | Potency [16] | Potency [18] | Potency [19] | Potency [10]
